The subject of test [1] is Plasmodium falciparum Sir2 (PF13_0152, Sir2A). As to the kind of experiment: Plasmodium falciparum Sir2A binding compounds – biochemical, small-molecule microarray, 635 nm fluorescence, primary screen (AID 1098).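 Further: score merges spot fluorescence intensity with its signal-to-noise ratio.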 The note with it: fluorescence 635 nm, higher = more signal.
Test [2] is described as follows: probe aDKK1 binding to arrayed compounds – biochemical, biotinylated probe, 635/667 nm fluorescence, primary screen (AID 1099).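 Further: score merges 667nm spot fluorescence with signal to noise across triplicate slides.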 The note with it: small-molecule microarray, higher = more signal.
Test [3] in a line: probe aCHRDL2 binding to arrayed compounds – biochemical, biotinylated probe, 635/667 nm fluorescence, primary screen (AID 1100). The conditions noted are these: small-molecule microarray, higher = more signal.
Test [4] is described as follows: change in splice reporter luminescence, either direction, cell-based, HEK293, spliceosome inhibition project, primary screen (AID 1101).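 Further: HEK293 cells carrying a splicing-competent luciferase reporter gene; test concentration not given here.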 The note with it: HEK293 splicing luciferase reporter, 24 h, higher = more signal, called active from +8 up or from −8 down.
The target in test [5] is Fibroblast growth factor 10 (Homo sapiens) (UniProt O15520). The test is described as follows: compounds binding fibroblast growth factor 10 – biochemical, small-molecule microarray, 635 nm fluorescence, primary screen (AID 1102). The conditions noted are these: FGF10 binding, fluorescence 635 nm, higher = more signal.
The test system of test [6] is glycogen synthase kinase-3 (GSK3A per assay name; protocol says GSK3B). The test is described as follows: compounds binding glycogen synthase kinase-3 – biochemical, small-molecule microarray, 635 nm fluorescence, GSK3A, primary screen (AID 1103). Further: the record names both GSK3A and GSK3B. The conditions noted are these: fluorescence 635 nm, higher = more signal.
The target of test [7] is Epidermal growth factor receptor (Homo sapiens) (UniProt P00533). As to the kind of experiment: compounds binding epidermal growth factor receptor – biochemical, small-molecule microarray, 635 nm fluorescence, primary screen (AID 1104).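 Further: score merges 667 nm emission intensity with spot signal to noise over triplicate slides.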 The conditions noted are these: EGFR binding, higher = more signal.
The target of test [8] is Follistatin-related protein 3 (Homo sapiens) (UniProt O95633). As to the kind of experiment: compounds binding follistatin-related protein 3 – biochemical, small-molecule microarray, 635 nm fluorescence, primary screen (AID 1105).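 Further: score merges emission near 667 nm and signal to noise per printed spot across three slides.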 The note with it: FSTL3 binding, higher = more signal.
In test [9] the target is Dickkopf-related protein 1 (Homo sapiens) (UniProt O94907). As to the kind of experiment: small molecules binding DKK1 protein – biochemical, small-molecule microarray, 635 nm fluorescence scan, primary screen (AID 1106).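 Further: score merges emission near 667 nm with signal to noise over three replicate slides.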 The conditions noted are these: higher = more signal.
The subject of test [10] is Inhibin beta A chain (activin A). As to the kind of experiment: small molecules binding activin A – biochemical, small-molecule microarray, 635 nm fluorescence scan, primary screen (AID 1107).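 Further: mouse activin A protein probed at 4.33 µg/mL on printed slides; score merges bound-protein fluorescence near 667 nm with spot signal-to-noise.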 The conditions noted are these: INHBA, higher = more signal.
Test [11] relates to Human papillomavirus type 1a protein E7 (residues 44-93). The test is described as follows: small molecules binding HPV E7 44-93 – biochemical, small-molecule microarray, residues 44-93, 635 nm fluorescence, primary screen (AID 1108).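 Further: E7 fragment applied at 1 µg/mL in TBST for 1 h at 4 C; score combines spot fluorescence with its signal to noise ratio.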 The note with it: fluorescence 635 nm, higher = more signal.
A short description of test [12]: hepatitis C replication reporter changes, two-sided – Huh7 cells, luciferase reporter, HCV replication inhibitor project, primary screen (AID 1109).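 Further: huh7 hepatoma cells harbouring a luciferase neomycin HCV replicon reporter; luciferase luminescence as measure of HCV replicon replication; test concentration not given here.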 The note with it: Huh7 HCV replicon luciferase reporter, 48 h; higher = more signal. For orientation: In a reporter assay the amount or activity of a reporter protein is the signal.
In test [13] the target is Left-right determination factor 2 (Homo sapiens) (UniProt O00292). The test is described as follows: small molecules binding LEFTY2 protein – biochemical, small-molecule microarray, 635 nm fluorescence scan, primary screen (AID 1110). The note with it: higher = more signal.
Test [14] addresses Calmodulin-1 (Homo sapiens) (UniProt P0DP23). The test is described as follows: small molecules binding calmodulin-1 with EGTA – biochemical, small-molecule microarray, Cy5-labelled CALM1, profiling panel (AID 1111).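 Further: labelled calmodulin applied in Tris saline Tween buffer holding calcium plus EGTA and DTT.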 The conditions noted are these: Cy5-CALM1 binding fluorescence, higher = more signal.
Test [15] shares this target. The test is described as follows: small molecules binding Ca-loaded calmodulin-1 – biochemical, small-molecule microarray, Cy5-labelled CALM1, plus calcium, artefact control for SMM control-protein annotation, profiling panel (AID 1112).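 Further: score merges spot fluorescence with signal to noise from triplicate slides.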 The conditions noted are these: Cy5-CALM1 binding fluorescence, higher = more signal.
Test [16] is described as follows: probe aWnt5a binding to arrayed compounds – biochemical, biotinylated probe, 635/667 nm fluorescence, primary screen (AID 1113).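 Further: score merges 667 nm fluorescence intensity with signal-to-noise per printed feature.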 The note with it: small-molecule microarray, higher = more signal.
A short description of test [17]: probe aShh binding to arrayed compounds – biochemical, biotinylated probe, 635/667 nm fluorescence, primary screen (AID 1114).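 Further: probe is biotin-labelled aShh protein from a stem cell growth factor screen; measures binding of labelled protein to compounds printed on the slide; score merges feature fluorescence at 667 nm with signal-to-noise.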 The conditions noted are these: small-molecule microarray, higher = more signal.
Test [18] is described as follows: probe aNog binding to arrayed compounds – biochemical, biotinylated probe, 635/667 nm fluorescence, primary screen (AID 1115).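 Further: probe is biotinylated aNog protein used at 0.15 µg/mL for 1 h at 4 C; z-score combines 667 nm fluorescence of each spot with its signal to noise.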 The note with it: small-molecule microarray, higher = more signal.
For test [19], the target named is Torsin-1A-interacting protein 1 (Homo sapiens) (UniProt Q5JTV8). As to the kind of experiment: compound microarray binding of lysate hLAP1 – cell lysate, small-molecule microarray, COS7 lysate, 635/667 nm fluorescence, primary screen (AID 1116). The conditions noted are these: 635 nm fluorescence, higher = more signal.
In test [20] the target is Alpha-bungarotoxin (Bungarus multicinctus) (UniProt P60615). As to the kind of experiment: compounds binding labelled alpha-BTX control protein – biochemical, small-molecule microarray, Alexa647 label, 635/667 nm fluorescence, artefact control for SMM control protein annotation, profiling panel (AID 1117). The conditions noted are these: alpha-BTX-A647 binding fluorescence, higher = more signal.

Each structure is given as a SMILES string. Active and inactive are the calls of the source.

Chain of Dickkopf-related protein 1 (Homo sapiens) (O94907 whole entry, looked up): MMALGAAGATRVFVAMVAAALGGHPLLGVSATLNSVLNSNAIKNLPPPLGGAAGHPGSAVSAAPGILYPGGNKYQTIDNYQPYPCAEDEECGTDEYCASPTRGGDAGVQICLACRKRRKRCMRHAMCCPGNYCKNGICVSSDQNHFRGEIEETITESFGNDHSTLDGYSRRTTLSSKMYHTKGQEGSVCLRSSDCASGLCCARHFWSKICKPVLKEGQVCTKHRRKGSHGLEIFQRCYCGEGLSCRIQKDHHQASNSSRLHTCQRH
Chain of Fibroblast growth factor 10 (Homo sapiens) (O15520 whole entry, looked up): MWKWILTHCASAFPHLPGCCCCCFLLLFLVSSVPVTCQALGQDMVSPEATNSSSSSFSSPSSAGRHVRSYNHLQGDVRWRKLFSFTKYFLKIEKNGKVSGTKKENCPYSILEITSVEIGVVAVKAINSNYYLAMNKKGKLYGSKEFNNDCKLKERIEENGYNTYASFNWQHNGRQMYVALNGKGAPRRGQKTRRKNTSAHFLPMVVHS
Chain of Epidermal growth factor receptor (Homo sapiens) (P00533 whole entry, looked up): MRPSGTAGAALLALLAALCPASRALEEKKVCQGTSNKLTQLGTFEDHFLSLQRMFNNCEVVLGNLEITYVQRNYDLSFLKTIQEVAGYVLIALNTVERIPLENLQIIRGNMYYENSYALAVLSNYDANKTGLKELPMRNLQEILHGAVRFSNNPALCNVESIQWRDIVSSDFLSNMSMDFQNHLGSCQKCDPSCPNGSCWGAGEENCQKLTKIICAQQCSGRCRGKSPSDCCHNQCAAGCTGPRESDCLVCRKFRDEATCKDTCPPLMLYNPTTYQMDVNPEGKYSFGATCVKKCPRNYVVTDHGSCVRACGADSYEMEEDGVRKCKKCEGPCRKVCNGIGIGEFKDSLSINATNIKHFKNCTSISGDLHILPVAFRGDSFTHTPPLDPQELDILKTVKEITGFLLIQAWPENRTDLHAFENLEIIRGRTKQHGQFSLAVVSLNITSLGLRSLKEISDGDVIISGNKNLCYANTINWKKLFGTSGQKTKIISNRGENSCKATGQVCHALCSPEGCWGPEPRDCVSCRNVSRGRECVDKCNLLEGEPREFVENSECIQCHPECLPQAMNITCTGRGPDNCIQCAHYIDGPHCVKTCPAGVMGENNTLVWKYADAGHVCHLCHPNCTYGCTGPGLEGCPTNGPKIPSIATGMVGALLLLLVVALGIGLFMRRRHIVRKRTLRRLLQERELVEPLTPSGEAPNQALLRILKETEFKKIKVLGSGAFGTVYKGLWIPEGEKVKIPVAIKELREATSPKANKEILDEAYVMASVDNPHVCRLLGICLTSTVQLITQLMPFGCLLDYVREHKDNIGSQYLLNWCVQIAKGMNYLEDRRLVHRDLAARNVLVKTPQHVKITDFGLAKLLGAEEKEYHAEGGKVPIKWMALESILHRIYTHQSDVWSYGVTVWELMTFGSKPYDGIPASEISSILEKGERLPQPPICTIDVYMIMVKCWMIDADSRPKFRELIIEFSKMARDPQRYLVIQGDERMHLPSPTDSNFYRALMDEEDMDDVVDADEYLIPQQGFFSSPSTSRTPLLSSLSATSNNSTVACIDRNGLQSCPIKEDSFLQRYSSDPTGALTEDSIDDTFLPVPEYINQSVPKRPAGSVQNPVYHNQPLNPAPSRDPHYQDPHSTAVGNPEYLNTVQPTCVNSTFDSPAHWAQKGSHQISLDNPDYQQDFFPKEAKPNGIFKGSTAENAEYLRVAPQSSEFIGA
Chain of Torsin-1A-interacting protein 1 (Homo sapiens) (Q5JTV8 whole entry, looked up): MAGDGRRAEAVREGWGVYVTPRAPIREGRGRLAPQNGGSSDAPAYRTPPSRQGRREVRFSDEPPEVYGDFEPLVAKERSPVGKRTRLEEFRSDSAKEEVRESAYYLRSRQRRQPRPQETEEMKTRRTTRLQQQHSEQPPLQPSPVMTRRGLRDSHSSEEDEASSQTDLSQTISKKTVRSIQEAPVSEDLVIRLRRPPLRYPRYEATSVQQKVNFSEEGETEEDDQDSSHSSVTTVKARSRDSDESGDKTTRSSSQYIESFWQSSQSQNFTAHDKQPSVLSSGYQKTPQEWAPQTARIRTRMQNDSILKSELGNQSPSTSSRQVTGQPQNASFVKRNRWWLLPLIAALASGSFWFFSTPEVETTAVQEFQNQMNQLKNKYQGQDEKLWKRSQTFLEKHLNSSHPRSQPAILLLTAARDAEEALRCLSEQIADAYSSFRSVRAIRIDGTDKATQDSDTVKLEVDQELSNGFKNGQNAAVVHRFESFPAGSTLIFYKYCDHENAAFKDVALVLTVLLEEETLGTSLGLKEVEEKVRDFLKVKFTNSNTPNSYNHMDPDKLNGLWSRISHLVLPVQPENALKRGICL
Chain of Left-right determination factor 2 (Homo sapiens) (O00292 whole entry, looked up): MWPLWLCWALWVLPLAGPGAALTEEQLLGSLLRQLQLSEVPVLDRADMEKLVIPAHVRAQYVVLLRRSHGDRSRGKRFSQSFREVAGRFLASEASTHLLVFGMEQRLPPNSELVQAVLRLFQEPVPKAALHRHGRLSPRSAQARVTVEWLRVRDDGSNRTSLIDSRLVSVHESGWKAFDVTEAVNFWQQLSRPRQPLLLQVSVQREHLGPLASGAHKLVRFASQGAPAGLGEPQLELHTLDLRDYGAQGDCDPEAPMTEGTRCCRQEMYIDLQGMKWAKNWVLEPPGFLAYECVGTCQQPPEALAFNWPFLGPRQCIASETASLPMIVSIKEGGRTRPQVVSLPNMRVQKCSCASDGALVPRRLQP
Chain of Follistatin-related protein 3 (Homo sapiens) (O95633 whole entry, looked up): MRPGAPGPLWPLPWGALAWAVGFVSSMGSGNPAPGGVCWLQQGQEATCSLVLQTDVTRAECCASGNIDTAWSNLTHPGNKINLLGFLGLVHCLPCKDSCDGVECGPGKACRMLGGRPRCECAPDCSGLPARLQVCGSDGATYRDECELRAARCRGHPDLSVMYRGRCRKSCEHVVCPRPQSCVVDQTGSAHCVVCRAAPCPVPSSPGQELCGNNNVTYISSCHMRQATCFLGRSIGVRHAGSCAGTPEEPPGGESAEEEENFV
Chain of Alpha-bungarotoxin (Bungarus multicinctus) (P60615 whole entry, looked up): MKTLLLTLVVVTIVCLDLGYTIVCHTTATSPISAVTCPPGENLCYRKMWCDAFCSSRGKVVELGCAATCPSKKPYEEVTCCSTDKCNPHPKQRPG

In the case of `O=C1C2C=CC(C(O)c3cccc(O)c3)N(Nc3ccccc3)C2C(=O)N1c1ccccc1` (stereo not given), the composite z-score in test [1] was -0.131; in test [2], 0.305; in test [3] it was 0.272; in test [5], 0.134; in test [6], -0.194; in test [7], 0.112. Also, the composite z-score in [8] is -0.0752; in [9], -0.347; in test [10], 0.959; in test [11], 0.752; in test [13] it was -0.0995; in test [14], 0.46. Besides, the composite z-score in test [15] came out at 0.16; in test [16], 0.0077; in test [17], 0.398; in test [18] it was 0.496; in [19], 0.539; in test [20] it was 0.546. Further, the results for the z-score in [4] and in test [12] were -0.664 (inactive) and -0.424, respectively.

In the case of `O=C(NCCN1CCOCC1)[C@@H]1c2ccccc2C(=O)N(Cc2ccccc2)[C@H]1c1ccc(CO)cc1`, the composite z-score in [1] is 0.84; in test [2], -0.117; in test [3] it was 0.82; in [5] it was -0.765; in [6] it was -1.13; in [7], -1.81. Besides, the composite z-score in test [8] is -0.481; in test [9] it was -0.667; in [10], 0.269; in test [11], -0.639; in test [13] it was -1.45; in test [14], 0.446. In addition, the composite z-score in test [15] is -1; in test [16] it was -0.219; in test [17], 0.214; in test [18], -0.224; in test [19], -1.47; in [20] it was -1.06. Moreover, the z-score in [4] is -0.316 (inactive); in [12], -0.887.

`CC(CO)N1C(=O)[C@@H]2[C@H]3C(=O)OCC=C[C@H]3OC23C=CCN(c2ccc(Cl)cc2)C(=O)[C@@H]13` (stereo not given in full): the composite z-score in test [1] was 1.93; in test [2], -0.125; in test [3], 0.837; in test [5], -1.59; in [6], -0.501; in test [7], -2.15. Further, the composite z-score was -2.43 in test [8]; -1.92 in test [9]; -3.56 in [10]; -0.716 in test [11]; -2.63 in test [13]; -0.669 in [14]. Moreover, the composite z-score in [15] was -0.934; in test [16], -0.178; in test [17], 1.71; in [18] it was -0.273; in test [19], -1.67; in [20], -1.94. Besides, the z-score in [4] is -0.00913 (inactive); in test [12], -0.205.

Take `CN1C(=O)C2C=CC(C(O)c3ccc(I)cc3)N(Nc3ccccc3)C2C1=O` (stereo not given): the composite z-score in test [1] was 1.23; in test [2] it was 0.158; in test [3], 0.926; in [5], 1.16; in [6] it was 0.995; in test [7], 0.271. For the same compound, the composite z-score was 1.31 in test [8]; -0.158 in test [9]; 0.966 in test [10]; 1.33 in test [11]; 0.136 in [13]; 1.63 in test [14]. The composite z-score in [15] was 0.544; in test [16], 0.172; in test [17], 0.36; in test [18], 0.551; in test [19], 0.0151; in [20], 1.26. The z-score is 0.623 (inactive) in test [4] and 0.132 in test [12].

For the compound `C=C(C)C1CCC(C(O)C2C=CC3C(=O)N(C)C(=O)C3N2Nc2cc(OC)c(OC)c(OC)c2)CC1` (stereo not given), the composite z-score in test [1] came out at 0.506; in test [2] it was 0.005; in [3] it was 0.422; in test [5], 0.755; in [6], 1.17; in test [7], 0.885. The composite z-score in [8] came out at 1.15; in [9], 0.519; in [10] it was 1.11; in test [11], 1.4; in test [13] it was 0.428; in test [14], 0.655. Further, the composite z-score is -0.157 in test [15]; 0.0101 in test [16]; -0.0243 in test [17]; 0.993 in test [18]; -0.161 in test [19]; 1.26 in [20]. Further, the figures for the z-score in test [4] and in test [12] were 0.719 (inactive) and -0.355, respectively.

(Values after PubChem BioAssay.)
